Assay outcomes (PubChem)
TEAD-YAP block – TEAD-YAP interaction inhibition, primary screen, TEAD-YAP interaction inhibitor project, luminescence, HEK-TIYL cells | TEAD-Gal4/YAP UAS-luciferase luminescence | inhibition, % at 9.12 µM | 640,000 tested, 1.4% active | AID 1259422, 2018; in the data active = inhibition above about 32%;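 also: 0% = median of test compound wells and 100% = reference inhibitor wells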
GPR151 activ – activators of human GPR151, primary screen, cell-based, PathHunter beta-arrestin, luminescence; PathHunter beta-arrestin GPR151 cells; activation, % at 11.2 µM; 650,000 tested, 1% active; in the data active = activation above about 4.9%;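 also: 0% = median of compound wells and 100% = cells with positive control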
Target sequence (Q8TDV0 whole entry, looked up): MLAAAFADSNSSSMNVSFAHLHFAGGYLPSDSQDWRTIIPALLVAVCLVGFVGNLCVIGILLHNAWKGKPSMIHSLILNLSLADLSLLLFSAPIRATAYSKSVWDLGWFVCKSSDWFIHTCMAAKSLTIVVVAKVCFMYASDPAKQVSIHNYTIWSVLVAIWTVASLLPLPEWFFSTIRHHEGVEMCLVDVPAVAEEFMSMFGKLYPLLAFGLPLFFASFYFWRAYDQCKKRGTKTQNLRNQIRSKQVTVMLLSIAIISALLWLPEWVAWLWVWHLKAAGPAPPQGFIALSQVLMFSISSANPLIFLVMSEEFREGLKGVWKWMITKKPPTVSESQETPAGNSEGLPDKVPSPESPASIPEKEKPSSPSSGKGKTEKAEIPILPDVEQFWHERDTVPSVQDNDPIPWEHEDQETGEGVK
FBW7 activator – FBW7 E3 ligase activators, primary screen, biochemical, AlphaScreen, human | F-box/WD repeat-containing protein 7 (Homo sapiens), Q969H0 | AlphaScreen FBW7–phospho-cyclin E peptide binding, activator screen | normalized activity (activation), % at 26.1 µM | 650,000 tested, 0.13% active; in the data active = normalized activity above about 1.9%;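 also: purified mutant Fbw7 with reduced substrate affinity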
MITF inh – MITF inhibitors, primary screen, biochemical, AlphaScreen, human. Microphthalmia-associated transcription factor (Homo sapiens), O75030. AlphaScreen MITF homodimerization, bead proximity signal. inhibition, % at 2.6 µM. 650,000 tested, 0.91% active; in the data active = inhibition above about 50%;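 also: 0% = vehicle wells with protein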
Starred values were filed as active, the others as inactive; ! = not confirmed by another sample. This is a sample that favours compounds with a hit; in the whole collection about 3.4% have one here.

SMILES | TEAD-YAP block | GPR151 activ | FBW7 activator | MITF inh
CC(C)(C)Nc1nc(-n2c(C(F)(F)F)nc3ccccc32)nc(-n2c(C(F)(F)F)nc3ccccc32)n1 | 6 | 1 | 0 | 11
C(=N\Nc1nc2ccccc2[nH]1)/c1ccccn1 | 95* | -8 | -1 | 46
CCOC(=O)c1cccc(C(=O)Nc2ccccc2C(=O)OC)n1 | 1 | -2 | 0 | 21
O=C(c1nc2sccn2c1CNCCc1ccncc1)N1CCCCCCC1 | 3 | 0 | 0 | -13
O=C(CCNC(=O)OCc1ccccc1)NC1CCCCC1 | 7 | 1 | 1 | 17
COc1cccc(CNCCC2CCC(=O)N2Cc2ccc(C(F)(F)F)cc2)c1 (stereo not drawn) | 0 | 0 | 0 | 8
O=C(COc1ccc(Br)cc1Cl)Nc1ccccc1 | 54* | -1 | 0 | 14
O=C1CCCN1CCCNc1nc(Nc2ccccn2)nc2c1ncn2-c1ccccc1 | 21 | 1 | 0 | 6
COc1ccc2c(c1)OCC(Cc1ccc(OC)c(OC(C)=O)c1)C2=O (stereo not drawn) | 52* | 2 | 1 | 13
CC(=O)c1ccc(N2CCN(C(=S)NCC3CCCO3)CC2)cc1 (stereo not drawn) | -2 | 1 | 0 | 6
COc1cccc(CN2CCN(C(=O)c3ccc(F)cc3)CC2)c1OC | 4 | 3 | 0 | 32
COCCOC(=O)C1=C(C)NC2=C(C(=O)CC(c3cccs3)C2)C1c1ccsc1 (stereo not drawn) | -7 | 1 | 1 | -3
CCCCCCCc1c(O)nc(SCCN(CCC)CCC)n(-c2ccccc2)c1=O | 2 | -1 | 0 | 3
O=C(CN1CCOCC1)Nc1ccc(OCc2ccccc2)cc1 | 33* | 0 | 0 | -5
COc1ccc(-c2c(C#N)c(N)nc3sc(C(N)=O)c(N)c23)cc1OC | -7 | -1 | 0 | 17
O=C(CSc1nccc(=O)[nH]1)c1ccc(O)c(O)c1 | 2 | -2 | 0 | 55*
COC(=O)C1=CN(CC2CCCO2)C=C(C(=O)OC)C1c1cccc(Oc2ccccc2)c1 (stereo not drawn) | -24 | 0 | 2.4* | -16
CC(C)Cn1cc(C(=O)NC(C)C)c(=O)c(C(=O)NC(C)c2cccs2)c1 (stereo not drawn) | -20 | -1 | 0 | 0
O=C(NCc1cccs1)C1(S(=O)(=O)c2ccc(Cl)cc2)CC1 | 1 | 5 | 0 | 16
COc1ccc(C(=O)/C=C/Nc2ccc(Br)cc2)cc1OC | -15 | -1 | 0 | 3
Cc1ccccc1Cc1c(C)nc2c(C(=O)NCCc3ccc(Cl)cc3)cnn2c1C | -6 | 1 | 0 | 0
CN1CCN(C(=O)CN(c2ccc3c(c2)OCO3)S(C)(=O)=O)CC1 | -6 | 4 | 0 | -1
O=C(NC1CC1)c1ccc(-c2nc(Nc3ccccc3)c3ncn(-c4ccsc4)c3n2)cc1 | 23 | 1 | 25* | 13
N#CC1=C(N)Oc2cc3c(cc2C1c1cccc(Br)c1)OCO3 (stereo not drawn) | 61* | 0 | 0 | 20
CC(C)C(=O)OCCN1C(=O)c2cccc3c(N4CCCCC4)ccc(c23)C1=O | -3 | 2 | 0 | -2
SMILES | TEAD-YAP block | GPR151 activ | FBW7 activator | MITF inh
Clc1cccc(Nc2nc3nonc3nc2N2CCOCC2)c1 | 57* | 1 | 0 | 3
CCc1ccccc1N(C(C)=O)C1C=CS(=O)(=O)C1 (stereo not drawn) | 0 | 5 | 0 | 2
CC1CCN(S(=O)(=O)c2ccc(F)c(C(=O)NCCc3ccccc3)c2)CC1 | -8 | 0 | 0 | -4
NCC(O)COc1ccc2ccccc2c1 (stereo not drawn) | -5 | 0 | 0 | -5
O=C(NCCN1CCOCC1)c1cccc(-n2ncc3cc(Nc4ccccc4Cl)ccc32)c1 | 11 | -1 | 0 | 5
COc1cc(OC)cc(C(=O)Nn2c(-c3ccc(C(C)(C)C)cc3)nc3ccccc3c2=O)c1 | 38* | -1 | 0 | -5
OCCOCCN1CCN(Cc2ccc(Br)cc2)CC1 | 11 | 2 | 0 | -9
Cc1c(C(=O)OCc2ccccc2)[nH]c2c1C(=O)CC(c1ccco1)C2 (stereo not drawn) | 57* | 0 | 0 | 15
CC(C)NC(=O)c1sc(=S)n2c1[nH]c(=O)c1ccc(C(=O)NC3CC3)cc12 | 3 | 0 | 0 | 6
Cc1ccc(C=Nc2ccccc2C(N)=O)s1 | 36* | 0 | 0 | 4
N[C@H]1CC[C@@H](C(=O)Nc2ccc3cnccc3c2)C1 | 36* | 0 | 0 | 7
CCCCn1c(CNC(=O)c2cccc(C)c2)nnc1SCC(=O)Nc1sc2c(c1C(=O)OCC)CCCCC2 | -7 | 2 | 0 | -13
COc1cc(Br)cc(/C=N/NC(=O)c2ccncc2)c1O | 87* | -1 | -1 | 91*
N#CCCn1cc(/C=C(/C#N)C(N)=S)c(-c2ccccc2)n1 | 4 | 2 | 0 | -3
O=C(Cc1ccccc1)Nc1cc(Cl)ccc1Cl | -2 | 1 | 0 | -3
COc1cccc(Nc2cc(N3CCCC3)c3noc4c3c2C(=O)c2ccccc2-4)c1 | 4 | 0 | 0 | 14
O=C(O)c1ccccc1C(=O)Nc1nc(-c2ccc(Br)cc2)cs1 | 4 | 1 | 2.1* | 0
CC/C(=N\NS(=O)(=O)c1ccc(C)cc1)c1ccc(OC)cc1 | 1 | -2 | 0 | 18
CCOC(=O)c1ccc(NC(=O)/C(C#N)=C/c2ccc(C3CC3C)o2)cc1 (stereo not drawn) | 41* | 1 | 0 | 13
CNC(=O)C(=O)Nc1ccccc1Cl | 2 | 0 | 0 | 7
CCN1C(=O)c2cccc3c(N)ccc(c23)C1=O | 7 | 0 | 0 | 57*
COC(=O)C1=CN(CCc2ccccc2)C=C(C(=O)OC)C1c1cc(OC)c(OC)c(OC)c1 | 2 | -1 | 2.6* | 11
O=C1C(Nc2ccc(O)cc2)=C/C(=N/S(=O)(=O)c2cccc([N+](=O)[O-])c2)c2ccccc21 | 92* | -2 | -1 | 28
COc1ccc(OC)c(CN2C(=O)NC(=O)/C(=C\c3ccco3)C2=O)c1 | -1 | 3 | -1 | 57*
COc1cccc(NC(=O)c2ccc(C)cc2)c1 | 62* | -10 | 0 | 6
SMILES | TEAD-YAP block | GPR151 activ | FBW7 activator | MITF inh
Cc1nn(-c2ccccc2)c2c1C(c1cccc(O)c1)C(C#N)=C(N)O2 (stereo not drawn) | 8 | -1 | 0 | 2
Cc1cc(/C=C2\Sc3ccccc3N2C)cc(C)[n+]1N1CCN(C)CC1 | 73* | 0 | 0 | 22
COc1cc(CC(=O)N2CCC3(CC2)OCc2cc(Cl)ccc2O3)cc(OC)c1OC | 59* | 2 | 0 | -17
COc1cc(Nc2nc(Nc3ccc(N4CCOCC4)cc3)nc3c2ncn3C(C)C)cc(OC)c1OC | 4 | 0 | 0 | 5
COC(=O)c1ccc(NC(=O)c2cc(OC)c(OC)c(OC)c2)cc1 | 59* | 1 | 0 | -8
CCNS(=O)(=O)c1ccc(NC(=O)c2ccccc2OCC)cc1 | 7 | 0 | 1 | 19
Brc1ccc(C2C=C(c3cccc(Br)c3)Nc3ncnn32)cc1 (stereo not drawn) | -11 | 2 | 1 | 2
COc1cccc(C(=O)Nc2cccc(OC(=O)c3ccc(Br)cc3)c2)c1 | 44* | -2 | 0 | 3
COC(=O)C1=C(C)Nc2nc(SC)nn2C1c1ccc(Cl)cc1 (stereo not drawn) | 0 | 1 | 0 | 4
Nc1ccccc1S(=O)(=O)NCC(=O)O | 3 | 1 | 0 | 9
